Screening data: PubChem BioAssay, National Center for Advancing Translational Sciences (NCATS)
Shown are actives, neighbours in structure and some others; about 5.9% of the full set was active somewhere.
Gal4-VP16 FLuc – VP16 counterscreen qHTS for inhibitors of ROR gamma transcriptional activity; Potency, µM (top dose mostly 53.6 µM), for the others: at the top dose activity, negative = inhibition, most hits filed as inhibitors; Drosophila S2 Gal4-VP16 UAS-luciferase, luminescence, 20 h; AID 2546, 2010; hit rate 3.5% among 310,000;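 also: Gal4-VP16 expression switched on by copper sulfate through the metallothionein promoter; % is scaled to controls: 0 for no effect and ±100 for the full control effect; nearly all actives have a fitted effect of over 50% in size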
RORg inh – qHTS for inhibitors of ROR gamma transcriptional activity. Nuclear receptor ROR-gamma (Mus musculus), P51450. Drosophila S2 Gal4-RORgamma UAS-luciferase reporter, 20 h. Potency, µM (series often up to 53.6 µM), inactives show at the top dose activity change, negative = inhibition, actives largely listed as inhibitors. hit rate 5.4% among 310,000; also: % is scaled to controls: 0 for no effect and ±100 for the full control effect; nearly all actives have a fitted effect of over 60% in size
Target sequence (P51450 whole entry, looked up, the tested form may be a part): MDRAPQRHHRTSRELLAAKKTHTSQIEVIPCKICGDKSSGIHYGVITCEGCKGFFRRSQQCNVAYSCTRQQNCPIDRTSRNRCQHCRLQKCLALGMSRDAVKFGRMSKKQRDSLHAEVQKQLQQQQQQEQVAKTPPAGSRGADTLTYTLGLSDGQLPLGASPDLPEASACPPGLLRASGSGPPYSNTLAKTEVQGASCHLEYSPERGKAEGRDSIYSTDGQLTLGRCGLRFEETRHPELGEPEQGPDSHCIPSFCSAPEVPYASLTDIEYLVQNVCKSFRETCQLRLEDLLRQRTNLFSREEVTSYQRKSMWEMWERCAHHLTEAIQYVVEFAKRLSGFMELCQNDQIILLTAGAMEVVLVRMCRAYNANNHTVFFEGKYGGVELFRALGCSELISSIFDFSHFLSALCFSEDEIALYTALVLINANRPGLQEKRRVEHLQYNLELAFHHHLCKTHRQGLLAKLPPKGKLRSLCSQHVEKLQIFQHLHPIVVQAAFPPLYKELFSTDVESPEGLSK
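Drosophila Schneider cells stably carrying a metallothionein-driven Gal4 DBD–ROR gamma fusion and a UAS-Photinus luciferase reporter were exposed to compound for 1 hr, then induced with copper sulfate (700 uM final) for 20 hr at ambient temperature before luminescence reading.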
GLP-1R agonist – qHTS of GLP-1 Receptor Agonists | Glucagon-like peptide 1 receptor (Homo sapiens), P43220 | HEK293 GLP-1R CRE-luciferase, luminescence, 4-6 h; cells express a hypersensitive GLP-1R form | Potency, µM (doses to about 45.6 µM), for the others: top-dose activation, usual class: activators | hit rate 0.007% among 380,000; also: % of control where 0% means no effect
GLP1R inv ag – qHTS of GLP-1 Receptor Inverse Agonists (Inhibition Mode); Glucagon-like peptide 1 receptor (Homo sapiens), P43220; HEK293 GLP-1R CRE-luciferase, luminescence, 24 h; GLP-1R form is constitutively active; Potency, µM (titrated, usually from 38.3 µM), for inactives: top-dose activity change, negative = inhibition, usual class: inhibitors; hit rate 1.6% among 410,000; AID 624417, 2012; also: % is scaled to controls: 0 for no effect and ±100 for the full control effect; nearly all actives have a fitted effect of over 55% in size
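Assay principle: reduced luminescence from a cAMP-responsive reporter in HEK293 cells co-expressing a constitutively active GLP-1R. Conditions: 24 hr compound incubation, 37 deg C, 5% CO2.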
HEK293 tox – qHTS of GLP-1 Receptor Inverse Agonists: Cytotox Screen; HEK293 cAMP-luciferase reporter cells, luminescence, 24 h; AID 624418, 2012; hit rate 0.13% among 410,000; Potency, µM (titrated, usually from 38.3 µM), without a hit: at the highest dose activity change, negative = inhibition, usual class: inhibitors;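 also: loss of luciferase light is scored as toxicity; % is scaled to controls: 0 for no effect and ±100 for the full control effect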
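Compound-treated cells are incubated 24 hr at 37 deg C under 5% CO2 after a 12 hour attachment period, then luciferase detection reagent is added and luminescence is measured following 12 min at room temperature; lowered signal indicates toxicity.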
Starred values were filed as active, the others as inactive; ? = inconclusive; . = no result given; ! = repeats disagree; [ ] = remark or other dose. Calls follow the shape of the dose curve; as a rule, active = well fitted curve in the direction sought with a large enough effect; inconclusive = small, poorly fitted or top-dose-only effect, or another doubt; inactive = no such curve, though single readings can be large; an effect the other way counts as inactive or inconclusive. Potency is read from the fitted curve at half-maximal effect.

SMILES	Gal4-VP16 FLuc	RORg inh	GLP-1R agonist	GLP1R inv ag	HEK293 tox
Cc1ccc(N2C(=O)NC(=O)/C(=C/C=C/c3ccco3)C2=O)cc1	10µM*	13µM*	-27%	?	1%
C=CC(N)=O	6%	-7%	.	.	.
NNC(=O)c1ccc(OCC2CC(c3ccc(Cl)cc3)=NO2)cc1 (stereo unspecified)	-22%	?	3%	13µM*	13µM*
COC(CN(C(=O)CCl)C(C(=O)NC1CCCCC1)c1ccccc1C)OC (stereo unspecified)	0%	-17%	-10%	10µM*	?
CCOC(=O)c1cc(C)sc1/N=C/C1C(=O)NC(=S)NC1=O	4%	16µM*	-1%	5%	-6%
Cc1oc2c(c1C(=O)NCc1cccnc1)C(=O)c1ccccc1C2=O	4.5µM*	?	-14%	3.2µM*	?
O=C(CCN1CCN(c2ccccc2)CC1)c1ccc(Br)cc1	?	35µM*	10%	4%	-6%
CCCCOCC1CO1 (stereo unspecified)	7%	1%	.	.	.
CON(C)C(=O)Nc1ccc(Br)cc1	0%	18%	.	.	.
CC(C)(C)c1ccc(CN2N=Nc3ccccc3S2(=O)=O)cc1	1.6µM*	23%	-2%	?	?
Nc1ccc(-c2ccc(N)c(Cl)c2)cc1Cl	-6%	5%	.	.	.
O=C(N/N=C/c1c(O)n(Cc2ccco2)c(=O)[nH]c1=O)c1ccccc1O	7%	13µM*	-2%	2%	0%
O=C(COc1ccc2ccccc2c1)N1CCN(C2CCN(Cc3ccccc3)CC2)CC1	-14%	-48%	-10%	?	?
c1ccc(CCCN2CCN(CCOC(c3ccccc3)c3ccccc3)CC2)cc1	?	32µM*	3%	?	?
O=C(C[C@@H]1CC[C@@H]2[C@H](COC[C@H](O)CN2Cc2cccc(C(F)(F)F)c2)O1)NCc1ccc(Cl)cc1	.	.	.	10µM*	-26%
Cn1cc(/C=C2\SC(=O)NC2=S)c2ccccc21	6.3µM*	2.5µM*	-1%	?	?
COC(=O)[C@@H]1C[C@@]2(O)[C@@H](O)[C@@H](O)[C@@H](O)C[C@H]2N1Cc1cccnc1	-5%	-25%	.	.	.
CCN(CC)CCCNc1nc2cc(OC)c(OC)cc2c2nc(-c3ccccc3)nn12	?	10µM*	-17%	?	?
COc1ccc(C(=O)Nc2ccc(-c3cc(C(F)(F)F)nn3-c3ccccc3)cc2)cc1OC	.	.	.	?	-19%
CC(=O)OC1CC(OC(C)=O)[C@]2(C)C(CC(OC(C)=O)[C@]3(C)C2CC[C@@]2(C)C(c4ccoc4)C[C@H]4O[C@]432)C1(C)C (stereo partly specified)	-8%	?	.	.	.
COc1ccc(-c2nc(CSCC(=O)N3CCN(c4ccc(F)cc4)CC3)c(C)o2)cc1	.	.	.	?	16%
Oc1cc[c]([Hg][Cl])cc1	2.8µM*	2.5µM*	-7%	.	.
O=[N+]([O-])c1cc(S(=O)(=O)NCCN2CCOCC2)ccc1Sc1nnnn1-c1ccccc1	20µM*	11µM*	-23%	?	?
O=C(Nc1ccc(Cl)cc1)Nc1ccc(Cl)c(Cl)c1	?	43%[10 µM]	-4%	?	-23%
CCC(C)C1NC(=O)C2CCCN2C(=O)C(CC(C)C)OC(=O)CCNC(=O)C(C)N(C)C(=O)C(C(C)C)N(C)C1=O (stereo unspecified)	.	.	9%	?	4.5µM*
SMILES	Gal4-VP16 FLuc	RORg inh	GLP-1R agonist	GLP1R inv ag	HEK293 tox
CN1CCN(c2ccc(C(N)=O)cc2[N+](=O)[O-])CC1	-4%	29%	1%	10%	-18%
CC(=O)O[C@@H]1C[C@@]2(C)C(c3ccoc3)C[C@H]3O[C@]32[C@]2(C)C(=O)C(O)=C3C(C)(C)C(=O)C=C[C@]3(C)C12 (stereo partly specified)	13µM*	?	.	.	.
CCCCC(=O)NC(=S)Nc1nnn(CCC)n1	0.56µM*	0.11µM*	3%	11µM*	?
COC(=O)C1=C(c2ccc(OC(F)(F)F)cc2)C[C@@H]2CC[C@H]1N2C(=O)NCC1CC1	.	.	6%	10µM*	-19%
CCCCNS(=O)(=O)c1ccc(OCC(=O)N2CCN(Cc3ccc4c(c3)OCO4)CC2)cc1	5.6µM*	-8%	3%	-27%	-14%
CCC[C@@H](CN[C@@H](CNC)[C@H](C)CC)NCC1CCC(C(C)(C)C)CC1 (stereo partly specified)	?	11µM*	-14%	10µM*	?
O=c1c2ccccc2[nH]c(=S)n1-c1cccnc1	-6%	14%	-5%	4%	-3%
N#Cc1ccccc1Cn1cc(C(=O)C2CC2)c2ccccc21	3%	-19%	11%	?	1%
NC(=NCCc1ccc(I)cc1)SCCCc1cnc[nH]1	-5%	1%	.	.	.
C/C(=N\NC(N)=S)C12CC3CC(CC(C3)C1)C2	2.5µM*	1.8µM*	-1%	-22%	-26%
CCCCOc1ccc(CNC(=O)c2cc3n(n2)CCCN(Cc2ccc(C)cc2)C3=O)cc1	.	.	.	?	0%
CCCN(CCC)c1c([N+](=O)[O-])cc(S(N)(=O)=O)cc1[N+](=O)[O-]	?	-42%	10%[96 µM]	.	.
c1nc[nH]n1	-5%	13%	.	.	.
CCCC(=O)Cl	4%	-10%	.	.	.
C[C@]12CC[C@@H]3c4ccc(OC(=O)N(CCCl)CCCl)cc4CC[C@@H]3[C@H]1CC[C@@H]2OP(=O)(O)O	.	.	-6%	.	.
CC[C@@]1(O)CC(O)c2c(cc3c(c2O)C(=O)c2c(O)ccc(O)c2C3=O)C1C(=O)OC (stereo partly specified)	20%	?	.	.	.
C=CC(=O)OCC	-2%	4%	.	.	.
C=CCCC[C@@H]1OC(=O)CNC(=O)C([C@@H](C)CC)NC(=O)[C@@H]2CCCN2C(=O)C([C@@H](C)CC)OC(=O)[C@H](Cc2ccccc2)N(C)C(=O)[C@H](C(C)C)NC(=O)C1(C)C (stereo partly specified)	.	.	-1%	?	?
COC(=O)C1=C(c2ccc(-c3ccccc3)c(F)c2)C[C@@H]2CC[C@H]1N2C(=O)NCc1cc(C)oc1C(F)(F)F	.	.	-7%	3.5µM*	4%
CCCn1cc2c3c(cccc31)C1CC(C)CN(C)C1C2 (stereo unspecified)	4%	-31%	.	.	.
O=C(Nc1ccc(Cl)c(Cl)c1)Nc1ccc(Br)cc1F	13µM*	?	-21%	?	?
Cc1cccc(NC(=O)c2ccc(F)c(S(=O)(=O)N3CCN(c4ccc(F)cc4)CC3)c2)c1	.	.	.	?	1%
